Laboratory results reported in PubChem BioAssay AID1159580 (chemical genetic matrix, 2015).
Out of some 5,500 compounds screened, about 2,000 (36%) were called active. Roughly 18% stayed inconclusive and do not appear here. Some of the results follow. Values without a mark were called inactive. No stated cut-off is given here; in the data, active means normalized growth mostly below about 0.91 (no sharp cut-off); inconclusive means no clear call, values can overlap the other calls; inactive means mostly above about 0.92.

Assay: chemical genetic growth profiling, strain panel (AID 1159580);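 further: tested at 20 µM; growth read once vehicle control cultures reached saturation at 30 °C; 1 = growth at the plate median or of vehicle wells; lower values mean less growth of the strain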
Settings: S. cerevisiae deletion strains, growth OD
[1] = locus YAR019C, strain CDC15, active compounds read low
[2] = locus YBL105C, strain PKC1, active compounds read low
[3] = locus YBR135W, strain CKS1, active compounds read low
[4] = locus YBR136W, strain MEC1, active compounds read low
[5] = locus YBR160W, strain CDC28, active compounds read low
[6] = locus YDL017W, strain CDC7, active compounds read low
[7] = locus YDL028C, strain MPS1, active compounds read low
[8] = locus YDL101C, strain DUN1, active compounds read low
[9] = locus YDL108W, strain KIN28, active compounds read low
[10] = locus YDL132W, strain cdc53, active compounds read low
[11] = locus YDL214C, strain PRR2, active compounds read low
[12] = locus YDR052C, strain DBF4, active compounds read low
[13] = locus YDR054C, strain cdc34, active compounds read low
[14] = locus YDR226W, strain ADK1, active compounds read low
[15] = locus YDR477W, strain SNF1, active compounds read low
[16] = locus YER123W, strain YCK3, active compounds read low
[17] = locus YER133W, strain GLC7, active compounds read low
[18] = locus YFL009W, strain cdc4, active compounds read low
[19] = locus YFL029C, strain CAK1, active compounds read low
[20] = locus YFR003C, strain YPI1, active compounds read low
[21] = locus YFR019W, strain FAB1, active compounds read low
[22] = locus YFR028C, strain CDC14, active compounds read low
[23] = locus YGR040W, strain KSS1, active compounds read low
[24] = locus YGR052W, strain FMP48, active compounds read low
[25] = locus YGR092W, strain DBF2, active compounds read low
[26] = locus YHR030C, strain SLT2, active compounds read low
[27] = locus YHR079C, strain IRE1, active compounds read low
[28] = locus YHR082C, strain KSP1, active compounds read low
[29] = locus YHR205W, strain SCH9, active compounds read low
[30] = locus YIL147C, strain SLN1, active compounds read low
[31] = locus YJL095W, strain BCK1, active compounds read low
[32] = locus YJL128C, strain PBS2, active compounds read low
[33] = locus YJL157C, strain FAR1, active compounds read low
[34] = locus YJR016C, strain ILV3, active compounds read low
[35] = locus YJR066W, strain TOR1 (second series), active compounds read low
[36] = locus YJR066W, strain TOR1, active compounds read low
[37] = locus YKL048C, strain ELM1, active compounds read low
[38] = locus YKL101W, strain HSL1, active compounds read low
[39] = locus YKL193C, strain SDS22, active compounds read low
[40] = locus YKL203C, strain TOR2, active compounds read low
[41] = locus YLR113W, strain HOG1, active compounds read low
[42] = locus YLR133W, strain CKI1, active compounds read low
[43] = locus YLR403W, strain SFP1, active compounds read low
[44] = locus YML070W, strain DAK1, active compounds read low
[45] = locus YMR001C, strain CDC5, active compounds read low
[46] = locus YMR205C, strain PFK2 (second series), active compounds read low
[47] = locus YMR277W, strain FCP1, active compounds read low
[48] = locus YNL006W, strain LST8, active compounds read low
[49] = locus YNL020C, strain ARK1, active compounds read low
[50] = locus YNL161W, strain CBK1, active compounds read low
[51] = locus YNL183C, strain NPR1, active compounds read low
[52] = locus YNL207W, strain RIO2, active compounds read low
[53] = locus YNL222W, strain SSU72, active compounds read low
[54] = locus YNL307C, strain MCK1 (second series), active compounds read low
[55] = locus YOL078W, strain AVO1, active compounds read low
[56] = locus YOL136C, strain PFK27, active compounds read low
[57] = locus YOR061W, strain CKA2, active compounds read low
[58] = locus YOR119C, strain RIO1, active compounds read low
[59] = locus YOR231W, strain MKK1, active compounds read low
[60] = locus YOR329C, strain SCD5, active compounds read low
[61] = locus YPL031C, strain PHO85, active compounds read low
[62] = locus YPL153C, strain RAD53, active compounds read low
[63] = locus YPL204W, strain HRR25, active compounds read low
[64] = locus YPL209C, strain IPL1, active compounds read low
[65] = locus YPL256C, strain CLN2, active compounds read low
[66] = locus YPR025C, strain CCL1, active compounds read low
[67] = locus YPR106W, strain ISR1, active compounds read low
[68] = locus YPR111W, strain DBF20, active compounds read low
[69] = strain NNK1, active compounds read low
[70] = strain TSCII, active compounds read low
[71] = locus YAL040C, strain CLN3, active compounds read low
[72] = locus YCL061C, strain MRC1 (second series), active compounds read low
[73] = locus YDR363W, strain ESC2, active compounds read low
[74] = locus YER002W, strain NOP16, active compounds read low
[75] = locus YGR078C, strain PAC10, active compounds read low
[76] = locus YJR075W, strain HOC1, active compounds read low
[77] = locus YMR263W, strain SAP30, active compounds read low
[78] = locus YMR307W, strain GAS1, active compounds read low
[79] = locus YNL175C, strain NOP13, active compounds read low
[80] = locus YNL197C, strain WHI3, active compounds read low
[81] = locus YNL224C, strain SQS1, active compounds read low
[82] = locus YNL322C, strain KRE1, active compounds read low
[83] = locus YOR083W, strain WHI5 (second series), active compounds read low
[84] = locus YPL055C, strain LGE1, active compounds read low
[85] = locus YPL241C, strain CIN2, active compounds read low
[86] = locus YAL013W, strain DEP1, active compounds read low
[87] = locus YDR150W, strain NUM1, active compounds read low
[88] = locus YNL153C, strain GIM3, active compounds read low

SMILES: Cc1oc(C(C)(C)C)cc1-c1cc(N)n(-c2ccc(I)cc2)n1
- normalized growth [1]: 1
- normalized growth [2]: 1.01
- normalized growth [3]: 1.02
- normalized growth [4]: 0.992
- normalized growth [5]: 1.01
- normalized growth [6]: 1.01
- normalized growth [7]: 0.976
- normalized growth [8]: 0.987
- normalized growth [9]: 1.02
- normalized growth [10]: 1.01
- normalized growth [11]: 1.15
- normalized growth [12]: 1
- normalized growth [13]: 1.01
- normalized growth [14]: 0.987
- normalized growth [15]: 0.956
- normalized growth [16]: 0.946
- normalized growth [17]: 0.992
- normalized growth [18]: 0.992
- normalized growth [19]: 0.995
- normalized growth [20]: 1
- normalized growth [21]: 0.967
- normalized growth [22]: 1
- normalized growth [23]: 0.985
- normalized growth [24]: 0.985
- normalized growth [25]: 0.882
- normalized growth [26]: 0.717 (active)
- normalized growth [27]: 0.894
- normalized growth [28]: 0.957
- normalized growth [29]: 0.885
- normalized growth [30]: 0.997
- normalized growth [31]: 0.851
- normalized growth [32]: 0.961
- normalized growth [33]: 0.979
- normalized growth [34]: 1.01
- normalized growth [35]: 0.936
- normalized growth [36]: 0.903
- normalized growth [37]: 0.98
- normalized growth [38]: 0.948
- normalized growth [39]: 1.02
- normalized growth [40]: 1.05
- normalized growth [41]: 0.815 (active)
- normalized growth [42]: 0.943
- normalized growth [43]: 0.965
- normalized growth [44]: 0.971
- normalized growth [45]: 1
- normalized growth [46]: 0.94
- normalized growth [47]: 1.13 [resistant] (active)
- normalized growth [48]: 1.01
- normalized growth [49]: 0.968
- normalized growth [50]: 1.02
- normalized growth [51]: 0.988
- normalized growth [52]: 1.02
- normalized growth [53]: 1.03
- normalized growth [54]: 0.935
- normalized growth [55]: 1.03
- normalized growth [56]: 0.959
- normalized growth [57]: 0.944
- normalized growth [58]: 0.972
- normalized growth [59]: 0.927
- normalized growth [60]: 1.01
- normalized growth [61]: 0.983
- normalized growth [62]: 0.987
- normalized growth [63]: 0.964
- normalized growth [64]: 1.01
- normalized growth [65]: 0.892
- normalized growth [66]: 1.01
- normalized growth [67]: 0.992
- normalized growth [68]: 0.989
- normalized growth [69]: 1
- normalized growth [70]: 1.01

SMILES: C[C@@H](N)Cc1cnc[nH]1
- normalized growth [71]: 0.96
- normalized growth [72]: 1.01
- normalized growth [73]: 1.02
- normalized growth [74]: 1.01
- normalized growth [75]: 1.02
- normalized growth [76]: 1.02
- normalized growth [77]: 1.01
- normalized growth [78]: 1.02
- normalized growth (locus YNL128W, strain TEP1, active compounds read low): 1.01
- normalized growth [79]: 1.01
- normalized growth [80]: 1.02
- normalized growth [81]: 1.02
- normalized growth [82]: 1.02
- normalized growth [83]: 1.04
- normalized growth [84]: 1.03
- normalized growth [85]: 1.01

SMILES: O=C(Nc1ccccc1Sc1ccc([N+](=O)[O-])cc1[N+](=O)[O-])C(Cl)(Cl)Cl
- normalized growth [1]: 0.972
- normalized growth [2]: 0.972
- normalized growth [3]: 0.973
- normalized growth [4]: 0.97
- normalized growth [5]: 0.983
- normalized growth [6]: 0.975
- normalized growth [7]: 0.973
- normalized growth [8]: 0.976
- normalized growth [9]: 0.958
- normalized growth [10]: 0.983
- normalized growth [11]: 0.987
- normalized growth [12]: 0.974
- normalized growth [13]: 0.971
- normalized growth [14]: 0.965
- normalized growth [15]: 0.977
- normalized growth [16]: 0.986
- normalized growth [17]: 0.969
- normalized growth [18]: 0.96
- normalized growth [19]: 0.973
- normalized growth [20]: 0.965
- normalized growth [21]: 0.984
- normalized growth [22]: 0.966
- normalized growth [23]: 0.975
- normalized growth [24]: 1.02
- normalized growth [25]: 0.985
- normalized growth [26]: 1.02
- normalized growth [27]: 0.967
- normalized growth [28]: 1.06
- normalized growth [29]: 0.795
- normalized growth [30]: 0.972
- normalized growth [31]: 1.01
- normalized growth [32]: 0.92
- normalized growth [33]: 0.97
- normalized growth [34]: 0.971
- normalized growth [35]: 0.967
- normalized growth [36]: 1.1
- normalized growth [37]: 0.976
- normalized growth (locus YKL067W, strain YNK1, active compounds read low): 0.982
- normalized growth [38]: 1
- normalized growth [39]: 0.965
- normalized growth [40]: 1.02
- normalized growth [41]: 1.04
- normalized growth [42]: 0.977
- normalized growth [43]: 0.873
- normalized growth [44]: 0.998
- normalized growth [45]: 0.975
- normalized growth [46]: 0.973
- normalized growth [47]: 0.955
- normalized growth [48]: 0.991
- normalized growth [49]: 0.994
- normalized growth [50]: 0.968
- normalized growth [51]: 1.1
- normalized growth [52]: 0.967
- normalized growth [53]: 0.976
- normalized growth [54]: 1
- normalized growth [55]: 0.978
- normalized growth [56]: 0.982
- normalized growth [57]: 0.98
- normalized growth [58]: 1.05
- normalized growth [59]: 1.08
- normalized growth [60]: 0.986
- normalized growth [61]: 0.959
- normalized growth [62]: 0.975
- normalized growth [63]: 0.966
- normalized growth [64]: 0.971
- normalized growth [65]: 0.996
- normalized growth [66]: 0.991
- normalized growth [67]: 0.952
- normalized growth [68]: 0.964
- normalized growth [69]: 0.972
- normalized growth [70]: 0.981

SMILES: C/C(O)=C(\C#N)C(=O)Nc1cc(Br)ccc1Br
- normalized growth [86]: 0.98
- normalized growth [71]: 1.01
- normalized growth [72]: 0.99
- normalized growth [87]: 0.989
- normalized growth [73]: 1.05
- normalized growth [74]: 1
- normalized growth [75]: 0.97
- normalized growth (locus YGR229C, strain SMI1, active compounds read low): 1.01
- normalized growth [76]: 1.02
- normalized growth [77]: 0.969
- normalized growth [88]: 0.999
- normalized growth [79]: 0.959
- normalized growth [80]: 0.961
- normalized growth [81]: 0.967
- normalized growth [82]: 0.983
- normalized growth [83]: 0.972
- normalized growth [85]: 0.98

SMILES: O=C(Nc1ccc(Br)cc1Cl)C(Cl)(Cl)Cl
- normalized growth [86]: 0.975
- normalized growth (locus YBR229C, strain ROT2, active compounds read low): 0.964
- normalized growth [8]: 0.996
- normalized growth [87]: 0.97
- normalized growth (locus YEL061C, strain CIN8, active compounds read low): 0.945
- normalized growth [75]: 0.943
- normalized growth [26]: 0.635 (active)
- normalized growth (locus YHR087W, strain rtc3, active compounds read low): 0.935
- normalized growth (locus YJR043C, strain POL32, active compounds read low): 0.957
- normalized growth [76]: 0.888 (active)
- normalized growth (locus YKL190W, strain CNB1, active compounds read low): 0.941
- normalized growth (locus YLR039C, strain RIC1, active compounds read low): 0.609 (active)
- normalized growth (locus YLR058C, strain SHM2 (second series), active compounds read low): 0.94
- normalized growth (locus YLR085C, strain ARP6, active compounds read low): 0.782
- normalized growth (locus YLR262C, strain YPT6, active compounds read low): 0.635 (active)
- normalized growth (locus YML094W, strain GIM5, active compounds read low): 1.04
- normalized growth (locus YMR219W, strain ESC1, active compounds read low): 0.955
- normalized growth [77]: 0.963
- normalized growth [78]: 0.56 (active)
- normalized growth [88]: 0.962
- normalized growth (locus YNL298W, strain CLA4 (second series), active compounds read low): 0.855
- normalized growth [82]: 0.95
- normalized growth (locus YNR030W, strain Alg12, active compounds read low): 0.935
- normalized growth (locus YOL006C, strain TOP1, active compounds read low): 0.681 (active)
- normalized growth [84]: 0.956
- normalized growth [85]: 1.02
- normalized growth (locus YPR135W, strain CTF4, active compounds read low): 0.64 (active)
